Bioassay records as filed in PubChem BioAssay.
Pf growth 48h – inhibits P. falciparum growth in the first generation, 48 h | P. falciparum luciferase growth in erythrocytes, 48 h | Potency, µM (doses to about 28.7 µM), for the others: at the highest dose activity change, negative = inhibition, most hits filed as inhibitors | 5.9% of 310,000 active | AID 504832; also: potency is read from the fitted curve at half-maximal effect; % is scaled to controls: 0 for no effect and ±100 for the full control effect
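First compound was added to culture medium, then infected red cells at 0.1% parasitemia and 2% hematocrit (final). After incubation at 37 C under 5% CO2, luciferase detection reagent was dispensed and light output recorded.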
Lassa entry inh – inhibitors of Lassa virus binding or cell entry. Lassa virus pseudotype entry inhibition, cell reporter. Potency, µM (titrated, usually from 37.9 µM), inactives show at the top dose activity change, negative = inhibition, actives largely listed as inhibitors. 1.2% of 300,000 active. AID 540256; calls by dose curve; tested in HEK293 cells; also: potency is read from the fitted curve at half-maximal effect; % is scaled to controls: 0 for no effect and ±100 for the full control effect; nearly all actives have a fitted effect of over 50% in size
Pf growth 96h – inhibits malaria parasite growth, 96 h; P. falciparum luciferase reporter growth, 96 h; Potency, µM (highest dose often 28.7 µM), for inactives: at the top dose activity change, negative = inhibition, actives largely listed as inhibitors; AID 504834; 6.9% of 320,000 active; also: potency is read from the fitted curve at half-maximal effect; % is scaled to controls: 0 for no effect and ±100 for the full control effect
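Erythrocytes infected with luciferase-expressing P. falciparum were dispensed at 2% hematocrit and 0.05% parasitemia (final), then incubated with compounds 96 hours at 37 C in 5% CO2. Luminescence after detection reagent addition reported growth.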
Shiga toxin inh – Shiga toxin inhibition | inhibition, % at 38.7 µM | Vero cells, Shiga toxin protein synthesis inhibition reporter | 9.2% of 290,000 active; in the data active = inhibition mostly above about 28%, no sharp cut-off; inactive = mostly below about 43%; also: 0% is about no effect
Cycloheximide cs – counter-screen hit for Shiga toxin inhibitors, cycloheximide; cell reporter, cycloheximide protein synthesis inhibition counterscreen; max response, %; 12% of 300,000 active; in the data active = max response mostly above about 13%, no sharp cut-off; inactive = mostly below about 14%; also: read at 38.3 µM for the half of the compounds with a filed dose; 0% is about no effect
Marburg entry inh – inhibitors of Marburg virus binding or cell entry | Marburg virus pseudotyped entry inhibition, cell reporter | Potency, µM (doses to about 37.8 µM), inactives show at the top dose activity change, negative = inhibition, hits mostly inhibitors | AID 540276 | 1.8% of 300,000 active; calls by dose curve; tested in HEK293 cells; also: potency is read from the fitted curve at half-maximal effect; % is scaled to controls: 0 for no effect and ±100 for the full control effect
An asterisk follows results filed as active; ? = inconclusive; · = not tested or not shown; [ ] = remark or other dose. Only some compounds are listed: those with a hit (about 19% of all), similar ones and a draw of the others. Unless noted, calls follow the shape of the dose curve; as a rule, active = well fitted inhibition curve with a large enough effect; inconclusive = small, poorly fitted or top-dose-only effect, or another doubt; inactive = no such curve, though single readings can be large or run the other way.

SMILES	Pf growth 48h	Lassa entry inh	Pf growth 96h	Shiga toxin inh	Cycloheximide cs	Marburg entry inh
CN(C)/C=C/C(=O)c1ccc2noc(-c3cccc(F)c3)c2c1	-11%	·	?	-3	1	·
CCOC(=O)c1ccc(NC(=O)CN2C(=O)C(=O)N(CC(C)C)C2=O)cc1	·	-1%	14%	-9	-1	5%
CCN(C(=O)N1CCOCC1)c1ccccc1C	0%	12%	6.6µM*	18	-2	-4%
CN(C)S(=O)(=O)c1ccc(NC(=S)NC(=O)c2ccc(Br)o2)cc1	-8%	·	17%	0	5	·
CCC1=C(OC(=O)N(CC)CC)N2C(=O)OC(=NCC3CC3)[C@]2(Cc2ccccc2)[C@H]2C1=CC[C@H]1C(=O)N(C)C(=O)[C@H]12	10µM*	·	9.3µM*	-7	-4	·
Cc1ccc(CSCC(=O)NCCc2ccccc2)cc1	22%	?	-16%	85	18*	8%[46.1 µM]
CCOC(=O)c1c(NC(=S)N2CCCCC2)sc2c1CCN(C(=O)OCC)C2	?	-1%	?	4	1	?
CCOC(=O)c1ccc(CN(Cc2ccc(F)cc2)S(=O)(=O)c2cc(C(=O)Nc3cccc(C(F)(F)F)c3)ccc2F)cc1	·	4%[46.1 µM]	·	·	·	·
CCOc1cccc(/C=N/Nc2nc(N3CCCC3)nc(N3CCCC3)n2)c1O	0.83µM*	·	-2%	48	24	·
COc1cc(OC)c(N(C)C(=O)Cn2ncc3c(=O)oc4ccccc4c32)cc1Cl	·	?	·	·	·	5%[46.1 µM]
O=C1C(c2ccccc2)SC(=Nc2ccccc2)N1S(=O)(=O)c1ccccc1 (stereo not given)	19%	3%	·	45	30*	10%
COc1ccc(-c2csc3ncnc(N4CCN(c5ccccc5Cl)CC4)c23)cc1	?	-13%	?	-21	3	?
Cc1cc(NC(=O)CSc2nc(-c3ccco3)cc(C(F)(F)F)n2)no1	-23%	?	108%	10	-4	?
CC(=O)NC(c1ccc([N+](=O)[O-])cc1)c1c(O)ccc2ccccc12 (stereo not given)	?	1%[46.1 µM]	-23%	-8	1	?
O=C1N/C(=N\c2ccccn2)SC1Cc1ccccc1Cl (stereo not given)	?	·	?	22	5	·
O=C(CSc1nnc(-c2ccc3c(c2)OCO3)o1)Nc1ncc(Cl)cc1Cl	17%	5%	?	31*	19*	-8%
Cc1ccc2c(c1)N=C(c1ccc(Cl)cc1)CO2	·	-42%	68%	56*	53*	?
CC(=O)Nc1nc(C)c(-c2csc(Nc3cccc(C(C)=O)c3)n2)s1	·	·	7%	9	13	·
NS(=O)(=O)c1ccc(NC(=O)/C=C/c2ccc(S(=O)(=O)NCc3ccco3)cc2)cc1	0%	8%	?	-12	6	-4%[46.1 µM]
CC1CCN(c2ccccc2NC(=O)c2ccc(Br)o2)CC1	-1%	-20%	24%	-18	0	-16%
C=CCn1c(CNC(=O)c2ccccc2F)nnc1SCc1nc2ccccc2c(=O)[nH]1	4%	14%	28%	12	1	3%[14.2 µM]
Cc1ccccc1CN1CCc2c(OCC(=O)N3CCCc4ccccc43)cccc2C1=O	?	?	15µM*	13	1	?
CCc1ccc(C(=O)c2cn(Cc3ccccc3)c3cc(OC)c(OC)cc3c2=O)cc1	·	-7%[46.1 µM]	·	·	·	?
COC(=O)N/N=C(\C)c1ccc(C)c([N+](=O)[O-])c1	71%	?	90%	17*	19*	19%
O=C(c1cccc(S(=O)(=O)N2CCc3ccccc32)c1)N1CCN(c2ccccc2)CC1	?	4µM*	10µM*	·	·	?
SMILES	Pf growth 48h	Lassa entry inh	Pf growth 96h	Shiga toxin inh	Cycloheximide cs	Marburg entry inh
O=C(CN(Cc1ccc(Br)cc1)S(=O)(=O)c1ccccc1)NCc1cccnc1	?	3%	3%	-2	-2	16%
Cc1csc(NC(=O)CCCC(=O)c2ccccc2)n1	0%	15%	?	50*	22*	?
O=C(COc1ccccc1)N1N=C(c2cccnc2)CC1(O)C(F)(F)F (stereo not given)	?	?	0.93µM*	-19	-2	?
CC(=O)OCCCNc1cc(SCc2ccco2)c2nonc2c1[N+](=O)[O-]	2%	?	2.3µM*	-6	-2	13µM*
Fc1ccccc1CSc1ncnc2c1ncn2C1CCCO1 (stereo not given)	·	?	·	·	·	0.89µM*
C/C(=N/NC(=O)c1ccco1)c1cccc(NC(=O)c2ccc(C)o2)c1	8%	1%	-15%	122*	41*	34%
O=C(c1cccnc1)n1nc(-c2ccco2)nc1NCc1cccs1	57%	·	41%	124*	37*	·
Cc1ccc(NC(=O)c2cnccn2)nc1	19%	?	-8%	-5	-3	21%[46.1 µM]
